# Laboratory results from ChEMBL document CHEMBL1157539, “Thousands of chemical starting points for antimalarial lead identification” (Nature, 2010).
# What was measured:
# Type in all cases: functional
# Plasmodium falciparum [1] = assay: GSK_TCMDC: Inhibition of Plasmodium falciparum 3D7 in whole red blood cells, using parasite LDH activity as an index of growth. Test compounds present at 2uM
# Plasmodium falciparum [2] = assay: GSK_TCMDC: Inhibition of Plasmodium falciparum Dd2 in whole red blood cells, using parasite LDH activity as an index of growth. Test compounds present at 2uM
# HepG2 = assay: GSK_TCMDC: Percent inhibition of human HepG2 cell line. Test compounds present at 10uM.
smiles,measurement,setting,value
O=C(Nc1ccc(Cl)c(C(F)(F)F)c1)c1ccc(C(=O)Nc2ccc(Cl)c(C(F)(F)F)c2)cc1,Inhibition,Plasmodium falciparum [1],88%
same,Inhibition,Plasmodium falciparum [2],27%
same,Inhibition,HepG2,9%
CCCCNC(=O)c1cc(CNC2CCCCC2)ccc1-c1cccc(CNCc2ccc(-c3ccccc3)cc2)c1.O=C(O)C(F)(F)F,Inhibition,Plasmodium falciparum [1],100%
same,Inhibition,Plasmodium falciparum [2],85%
same,Inhibition,HepG2,100%
CC(C)C[C@H](NC(=O)c1cccc(F)c1)C(=O)N[C@H](/C=N/NC(=O)c1ccccc1)CCc1ccccc1,Inhibition,Plasmodium falciparum [1],93%
same,Inhibition,Plasmodium falciparum [2],71%
same,Inhibition,HepG2,0%
Oc1cc2c(cc1CN1CCN(Cc3cccs3)CC1)CCC2,Inhibition,Plasmodium falciparum [1],99%
same,Inhibition,Plasmodium falciparum [2],91%
same,Inhibition,HepG2,10%
CN(C)c1ccc(C=C2SC(=N)N(c3nccs3)C2=O)cc1,Inhibition,Plasmodium falciparum [1],97%
same,Inhibition,Plasmodium falciparum [2],50%
same,Inhibition,HepG2,38%
COc1cc2c(cc1N1CCN(C)CC1)N(C(=O)Nc1ccc(-c3ccncc3)c(Cl)c1Cl)CC2,Inhibition,Plasmodium falciparum [1],100%
same,Inhibition,Plasmodium falciparum [2],4%
same,Inhibition,HepG2,10%
CCCC(CCC)n1ccc2c3c(N)nc(N)nc3ccc21.Cl,Inhibition,Plasmodium falciparum [1],98%
same,Inhibition,Plasmodium falciparum [2],97%
same,Inhibition,HepG2,66%
CN(C)c1cccc2c1nc(-c1ccc3c(c1)CCO3)n2CCNCc1ccccc1.O=C(O)C(F)(F)F,Inhibition,Plasmodium falciparum [1],99%
same,Inhibition,Plasmodium falciparum [2],85%
same,Inhibition,HepG2,6%
COc1ccc(Nc2ccnc3cc(Cl)ccc23)cc1OC,Inhibition,Plasmodium falciparum [1],100%
same,Inhibition,Plasmodium falciparum [2],91%
same,Inhibition,HepG2,36%
O=C(Nc1ccc(C(F)(F)F)cc1)Nc1ccccc1N1CCNCC1.O=C(O)C(F)(F)F,Inhibition,Plasmodium falciparum [1],94%
same,Inhibition,Plasmodium falciparum [2],69%
same,Inhibition,HepG2,39%
COc1ccc2nccc(N(C)CC3(O)CCC(NCc4cc5c(cn4)OCCO5)CC3)c2n1.Cl (centres undefined),Inhibition,Plasmodium falciparum [1],99%
same,Inhibition,Plasmodium falciparum [2],14%
same,Inhibition,HepG2,1%
O=C(CC1SC(N2N=C(c3cccs3)CC2c2ccccc2)=NC1=O)Nc1ccccc1F (centres undefined),Inhibition,Plasmodium falciparum [1],87%
same,Inhibition,Plasmodium falciparum [2],76%
same,Inhibition,HepG2,9%
N#Cc1ccc(-c2ccc(C(=O)NC3CCN(CCN4CCC(c5cn(CCOC6CCCCO6)c6ccccc56)CC4)CC3)cc2)cc1 (centres undefined),Inhibition,Plasmodium falciparum [1],99%
same,Inhibition,Plasmodium falciparum [2],86%
same,Inhibition,HepG2,48%
COc1ccc2nccc([C@@H](O)CN3CCC(NC(=O)C(c4ccsc4)N4CCN(c5ccccc5OC)CC4)CC3)c2c1 (some centres undefined),Inhibition,Plasmodium falciparum [1],95%
same,Inhibition,Plasmodium falciparum [2],50%
same,Inhibition,HepG2,11%
O=C(O)C(F)(F)F.O=S(=O)(NCCN1CCCC1)c1ccc(-c2ccc(CNCc3ccsc3)cc2)s1,Inhibition,Plasmodium falciparum [1],99%
same,Inhibition,Plasmodium falciparum [2],40%
same,Inhibition,HepG2,31%
COc1cccc2cc(C(=O)N[C@@H](CC(C)C)C(=O)N[C@H](/C=N/NC(=O)c3ccccc3)Cc3c[nH]cn3)oc12,Inhibition,Plasmodium falciparum [1],99%
same,Inhibition,Plasmodium falciparum [2],90%
same,Inhibition,HepG2,3%
Cc1[nH]cnc1Cc1ccc2c(c1O)c1ccccc1n2C,Inhibition,Plasmodium falciparum [1],90%
same,Inhibition,Plasmodium falciparum [2],16%
same,Inhibition,HepG2,9%
c1ccc(C2CCC(N3CCC(N4CCN(c5ccccc5)CC4)CC3)CC2)cc1 (centres undefined),Inhibition,Plasmodium falciparum [1],97%
same,Inhibition,Plasmodium falciparum [2],34%
same,Inhibition,HepG2,6%
COc1ccc2nc(C)cc(Nc3ccc(Oc4ccc(Br)c5ccccc45)c(Cl)c3)c2c1,Inhibition,Plasmodium falciparum [1],100%
same,Inhibition,Plasmodium falciparum [2],100%
same,Inhibition,HepG2,100%
CCNc1cc(C(=O)N[C@@H](Cc2ccccc2)[C@H](O)CNC23CCC(CC2)C3)cc(N2CCCCS2(=O)=O)c1.Cl,Inhibition,Plasmodium falciparum [1],97%
same,Inhibition,Plasmodium falciparum [2],99%
same,Inhibition,HepG2,22%
O=C(O)C(F)(F)F.Oc1ccc(CCCNc2nc(NCc3ccccc3-c3ccccc3)nc(N3CCNCC3)n2)cc1,Inhibition,Plasmodium falciparum [1],94%
same,Inhibition,Plasmodium falciparum [2],48%
same,Inhibition,HepG2,39%
COc1cc2c(cc1S(=O)(=O)c1ccc(NC(=O)c3ccc4ccccc4c3)cc1)CCN(C)CC2,Inhibition,Plasmodium falciparum [1],99%
same,Inhibition,Plasmodium falciparum [2],28%
same,Inhibition,HepG2,2%
O=C(O)C(F)(F)F.c1ccc(CN2CCC(NCc3ccc(-c4ccc(CNC5CCCC5)cc4)cc3)CC2)cc1,Inhibition,Plasmodium falciparum [1],100%
same,Inhibition,Plasmodium falciparum [2],98%
same,Inhibition,HepG2,24%
CCCO[C@H](C(=O)OC)[C@@H](CC1Cc2ccccc2C1)C(=O)NCCC1=CCCCC1,Inhibition,Plasmodium falciparum [1],93%
same,Inhibition,Plasmodium falciparum [2],57%
same,Inhibition,HepG2,6%
O=C(NC(Nc1ccc([N+](=O)[O-])cc1)C(Cl)(Cl)Cl)c1ccc(Cl)cc1 (centres undefined),Inhibition,Plasmodium falciparum [1],98%
same,Inhibition,Plasmodium falciparum [2],94%
same,Inhibition,HepG2,21%
CN1CCN(CCCN(Cc2cccc(-c3ccc(CNCc4ccc5c(c4)OCO5)cc3)c2)C(=O)CCC2CCCC2)CC1.O=C(O)C(F)(F)F,Inhibition,Plasmodium falciparum [1],98%
same,Inhibition,Plasmodium falciparum [2],84%
same,Inhibition,HepG2,91%
COc1cc(Cn2ccc3c4c(N)nc(N)nc4ccc32)cc(OC)c1OC,Inhibition,Plasmodium falciparum [1],94%
same,Inhibition,Plasmodium falciparum [2],97%
same,Inhibition,HepG2,66%
Fc1ccccc1C=NN=c1cc[nH]c2ccccc12,Inhibition,Plasmodium falciparum [1],94%
same,Inhibition,Plasmodium falciparum [2],26%
same,Inhibition,HepG2,8%
